Results: PubChem BioAssay (NCI)
Where “and” joins values, the source holds several entries; their conditions need not be identical. Equal entries are not always repeated. The panel holds about 83,000 compounds, 20% with a hit somewhere; the sample as a whole holds those more often.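 48-hour exposure, single concentration, 96-well plates; percent growth endpoint where 0 means no net growth. Active: below 10.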 Calls of active or inactive are those of the source.

Columns and labels:
Experiment in all cases: NCI-60 one-dose screen, 48 h (100 = growth as untreated, 0 = no growth, -100 = all killed)
Details in all cases: 10 µM unless noted
NCI-H23 lung = tested on: NCI-H23 lung
NCI-H226 lung = tested on: NCI-H226 lung
NCI-H322M lung = tested on: NCI-H322M lung
HOP-62 NSCLC = tested on: HOP-62 NSCLC
NCI-H460 lung = tested on: NCI-H460 lung
HOP-92 NSCLC = tested on: HOP-92 NSCLC
NCI-H522 lung = tested on: NCI-H522 lung
A549/ATCC NSCLC = tested on: A549/ATCC NSCLC
786-0 renal = tested on: 786-0 renal
COLO 205 colon = tested on: COLO 205 colon
DU-145 prostate = tested on: DU-145 prostate
K-562 leukemia = tested on: K-562 leukemia
MALME-3M melanoma = tested on: MALME-3M melanoma
MDA-MB-231 breast = tested on: MDA-MB-231 breast
RXF 393 renal = tested on: RXF 393 renal
SF-268 CNS = tested on: SF-268 CNS
SF-295 CNS = tested on: SF-295 CNS
SF-539 CNS = tested on: SF-539 CNS
UACC-257 melanoma = tested on: UACC-257 melanoma
M14 melanoma = tested on: M14 melanoma

Measured: growth

CC1(C)CC([P+](c2ccccc2)(c2ccccc2)c2ccccc2)=NN1
inactive: NCI-H23 lung 28.1% | NCI-H226 lung 53.1% | NCI-H322M lung 81.1% | HOP-62 NSCLC 76.6% | NCI-H460 lung 17.2% | NCI-H522 lung 27.4% | A549/ATCC NSCLC 37.1% | 786-0 renal 80.4% | DU-145 prostate 49.6% | MALME-3M melanoma 21.2% | MDA-MB-231 breast 65.4% | RXF 393 renal 59.6% | SF-268 CNS 41.1% | SF-295 CNS 53.2% | SF-539 CNS 51% | M14 melanoma 71.9%
active: HOP-92 NSCLC -1.14% | COLO 205 colon -49.9% | K-562 leukemia 9.92% | UACC-257 melanoma 2.89%

CN(C)CCOc1ccc2c(c1)C(=O)/C(=C\c1ncc([N+](=O)[O-])n1C)C2
active: NCI-H23 lung -42.7% | NCI-H226 lung -38.5% | NCI-H322M lung 6.13% | HOP-62 NSCLC -17.8% | NCI-H460 lung -57.5% | HOP-92 NSCLC -54.3% | NCI-H522 lung -59.8% | A549/ATCC NSCLC -29.6% | 786-0 renal -26.4% | COLO 205 colon -91.9% | DU-145 prostate -37.8% | K-562 leukemia -39.7% | MALME-3M melanoma -72.7% | MDA-MB-231 breast -21.1% | RXF 393 renal -60.5% | SF-268 CNS -44.4% | SF-295 CNS -12.7% | SF-539 CNS -73.2% | UACC-257 melanoma -38.6% | M14 melanoma -67.2%

NC(N)=N/N=C/c1ccc([N+](=O)[O-])o1
inactive: NCI-H23 lung 65.5% | NCI-H226 lung 100% | NCI-H322M lung 87.2% | HOP-62 NSCLC 113% | NCI-H460 lung 80.2% | HOP-92 NSCLC 106% | NCI-H522 lung 70.1% | A549/ATCC NSCLC 80.2% | 786-0 renal 98% | DU-145 prostate 91.5% | K-562 leukemia 94.6% | MALME-3M melanoma 68.1% | MDA-MB-231 breast 105% | RXF 393 renal 95.7% | SF-268 CNS 90.3% | SF-295 CNS 93.4% | SF-539 CNS 104% | UACC-257 melanoma 67.1% | M14 melanoma 99.1%
active: COLO 205 colon 3.2%

CCCCCCCCCCCCCCCCCCOP(=O)([O-])OC1CC[N+](C)(C)CC1
active: HOP-62 NSCLC 5.84% and -72.5% | NCI-H460 lung 1.19% and -34.8% | HOP-92 NSCLC -25.3% | NCI-H522 lung -52.1% and -87.8% | 786-0 renal -28.4% and -54.9% | COLO 205 colon -34.2% and -30.8% | M14 melanoma -33.9% and -72.8%
-49% (active) and 41.2% (inactive): RXF 393 renal
inactive: NCI-H23 lung 76.2% and 60.8% | NCI-H226 lung 48.9% and 18.8% | NCI-H322M lung 59.2% and 40% | A549/ATCC NSCLC 17.1% and 38.2% | DU-145 prostate 54.2% and 25.3% | K-562 leukemia 30.3% and 20.7% | MALME-3M melanoma 69.7% and 16.3% | SF-268 CNS 38.9% and 13.7% | UACC-257 melanoma 45.4% and 19%
11% (inactive) and -10.4% (active): MDA-MB-231 breast
19.5% (inactive) and 0.462% (active): SF-295 CNS
36.3% (inactive) and 4.21% (active): SF-539 CNS

CN(C)C(=O)SC1=C(c2c(Cl)cccc2Cl)C(=O)c2ccccc21
inactive: NCI-H23 lung 70.6% | NCI-H226 lung 111% | NCI-H322M lung 98.3% | HOP-62 NSCLC 92.2% | NCI-H460 lung 98.7% | A549/ATCC NSCLC 110% | 786-0 renal 71.5% | MDA-MB-231 breast 80.6% | SF-268 CNS 13.3% | SF-295 CNS 103% | SF-539 CNS 91.1% | UACC-257 melanoma 48.8% | M14 melanoma 23.2%
active: HOP-92 NSCLC 3.58% | NCI-H522 lung -74.3% | COLO 205 colon -81.8% | DU-145 prostate -8.29% | K-562 leukemia -8.92% | MALME-3M melanoma -69.7% | RXF 393 renal -27.5%

S=C(NCCNC(=S)[S][Sn]([c]1ccccc1)([c]1ccccc1)[c]1ccccc1)[S][Sn]([c]1ccccc1)([c]1ccccc1)[c]1ccccc1
active: NCI-H23 lung -68.6% | NCI-H226 lung -95.4% | NCI-H322M lung -99.4% | HOP-62 NSCLC -100% | NCI-H460 lung -86.8% | HOP-92 NSCLC -87.3% | NCI-H522 lung -93.2% | A549/ATCC NSCLC -98.8% | 786-0 renal -94% | COLO 205 colon -91.3% | DU-145 prostate -96.1% | MALME-3M melanoma -70.4% | MDA-MB-231 breast -82.1% | RXF 393 renal -99.7% | SF-268 CNS -90.9% | SF-295 CNS -83.5% | SF-539 CNS -81.7% | UACC-257 melanoma -100% | M14 melanoma -94%

COc1ccccc1OC(=O)Oc1ccccc1OC
inactive: NCI-H23 lung 101% and 95.5% | NCI-H226 lung 99.7% and 106% | NCI-H322M lung 94.3% and 99.5% | HOP-62 NSCLC 120% and 100% | NCI-H460 lung 108% and 104% | NCI-H522 lung 85.3% and 92.5% | A549/ATCC NSCLC 90.1% and 109% | 786-0 renal 103% and 96.6% | COLO 205 colon 123% and 104% | DU-145 prostate 112% and 96% | K-562 leukemia 125% and 104% | MALME-3M melanoma 94.8% and 98.5% | MDA-MB-231 breast 103% and 107% | RXF 393 renal 102% and 113% | SF-268 CNS 111% and 94.9% | SF-295 CNS 106% and 103% | SF-539 CNS 121% and 103% | UACC-257 melanoma 97.6% and 115% | M14 melanoma 103% and 99.7%
108% (inactive) and -0.941% (active): HOP-92 NSCLC

NC(=O)/C=C/C(=O)c1c(Cl)cccc1Cl
inactive: NCI-H226 lung 37.9% | NCI-H322M lung 19.1% | SF-295 CNS 81.9%
active: NCI-H23 lung -79.1% | HOP-62 NSCLC -4.87% | NCI-H460 lung -34.1% | HOP-92 NSCLC -99.3% | NCI-H522 lung -59.5% | A549/ATCC NSCLC -43.1% | 786-0 renal -98.8% | COLO 205 colon -89.6% | DU-145 prostate -75.9% | K-562 leukemia -19.2% | MALME-3M melanoma -68.4% | MDA-MB-231 breast -79.1% | RXF 393 renal -41.6% | SF-268 CNS -57.3% | SF-539 CNS -95.4% | UACC-257 melanoma -81.7% | M14 melanoma -96.5%

CN(Cc1cnc2nc(N)nc(N)c2n1)c1ccc(C(=O)NC(CCC(=O)O)C(=O)O)cc1 (centres undefined)
inactive: NCI-H23 lung 23.4% | NCI-H226 lung 30.2% | NCI-H322M lung 48.6% | HOP-62 NSCLC 43% | NCI-H460 lung 16.4% | HOP-92 NSCLC 37.1% | NCI-H522 lung 29.2% | A549/ATCC NSCLC 19.8% | 786-0 renal 13.7% | COLO 205 colon 58.5% | DU-145 prostate 26.7% | K-562 leukemia 18.7% | MALME-3M melanoma 43.8% | MDA-MB-231 breast 82.8% | RXF 393 renal 46.1% | SF-268 CNS 25.5% | SF-295 CNS 20% | SF-539 CNS 22.2% | UACC-257 melanoma 53% | M14 melanoma 10.9%

CCN(CC)CCOc1ccc(-c2nc3cc(Cl)ccc3s2)cc1
inactive: NCI-H226 lung 65.2% | NCI-H322M lung 28.3% | HOP-92 NSCLC 19.3% | 786-0 renal 29.5% | DU-145 prostate 12% | MALME-3M melanoma 28.7% | RXF 393 renal 29.8% | SF-268 CNS 16.5%
active: NCI-H23 lung -53.6% | HOP-62 NSCLC -66.6% | NCI-H460 lung -64.6% | NCI-H522 lung -39.5% | A549/ATCC NSCLC -1.04% | COLO 205 colon -73.9% | K-562 leukemia -99.1% | MDA-MB-231 breast -44.8% | SF-295 CNS -71.5% | SF-539 CNS -15.5% | UACC-257 melanoma -36.2% | M14 melanoma -75.4%

CC1=CC(O)C2CC1C2(C)C (centres undefined)
inactive: NCI-H23 lung 112% and 110% | NCI-H226 lung 98.1% and 97.9% | NCI-H322M lung 101% and 97.1% | HOP-62 NSCLC 93.4% and 102% | NCI-H460 lung 108% | HOP-92 NSCLC 100% and 78.2% | NCI-H522 lung 86.2% and 92% | A549/ATCC NSCLC 91.9% and 106% | 786-0 renal 95.7% and 110% | COLO 205 colon 94.5% and 112% | DU-145 prostate 108% and 122% | K-562 leukemia 96.6% and 93.4% | MALME-3M melanoma 97.6% and 107% | MDA-MB-231 breast 99.1% and 110% | RXF 393 renal 115% and 104% | SF-268 CNS 104% and 113% | SF-295 CNS 103% | SF-539 CNS 99.8% and 110% | UACC-257 melanoma 95.9% and 110% | M14 melanoma 97.3% and 109%

O=C(/C=C\c1ccccc1)N1c2ccccc2CC1c1c[nH]c2ccccc12 (centres undefined)
inactive: NCI-H23 lung 59.5% | NCI-H226 lung 67.3% | NCI-H322M lung 76.9% | HOP-62 NSCLC 57.1% | NCI-H460 lung 70.1% | HOP-92 NSCLC 47.5% | NCI-H522 lung 30.2% | A549/ATCC NSCLC 64.5% | 786-0 renal 77.7% | COLO 205 colon 56.6% | DU-145 prostate 89.7% | K-562 leukemia 65.9% | MALME-3M melanoma 85.4% | MDA-MB-231 breast 60.8% | RXF 393 renal 93.4% | SF-268 CNS 75.2% | SF-295 CNS 68.7% | SF-539 CNS 95.1% | UACC-257 melanoma 88.8% | M14 melanoma 71.6%
